In PubChem BioAssay (Tox21):
Results filed as inconclusive are left out. Calls of active or inactive are those of the source. Calls follow the shape of the dose curve; as a rule, active = well fitted activation curve with a large enough effect in the repeat runs; inconclusive = weak or mixed curves; inactive = flat fitted curve, though single readings scatter.

test: A CellTox Green Cytotoxicity Assay to monitor cytotoxicity in HepG2 cells - 40 hour (AID 1224879); conditions: CellTox Green fluorescence; series mostly up to 76.8 µM; cytotoxicity increase: at the top concentration; also: nearly all actives have a fitted effect of over 40% in size
Source text: National Center for Advancing Translational Sciences [NCATS]
NIH Chemical Genomics Center [NCGC]
U.S. Environmental Protection Agency [EPA]
National Institutes of Environmental Health Sciences [NIEHS]
National Toxicology Program [NTP]
Cell-based models are critical for drug discovery. Determining the natural cytotoxic effects resulting from test compounds is an essential research activity. A CellTox Green Cytotoxicity Assay to monitor cytotoxicity in real time of continues cell culture during 40 hours of the compound treatment was used to screen Tox21 10K library compounds in HepG2 cells. CellTox Green Cytotoxicity Assay is a nonlytic, homogeneous, biofluorescent method to measure cytotoxicity in cell culture after experimental manipulation. The assay system uses a proprietary asymmetric cyanine dye that is excluded from viable cells but preferentially stains the dead cell's DNA. […] Viable cells produce no appreciable increases in fluorescence. Therefore, the fluorescence signal produced by the binding interaction with dead cell DNA is proportional to cytotoxicity.
The mixture of HepG2 cell suspension and reagents were dispensed at 600cells/6 ul/well in 1536-well tissue culture treated black solid bottom plates using a Multidrop dispenser. After the assay plates were incubated at a 37 C/5% CO2 incubator for 5 hours, 23 nL of compounds dissolved in DMSO, positive and negative controls was transferred to the assay plate by a pintool work station. The plates were incubated at 37 C for 40 hours. The fluorescence intensity were measured at 0h, 8h, 16h, 24h, 32h and 40h time points using ViewLux plate reader during compound treatment.
% is scaled to controls: 0 for no effect and ±100 for the full control effect; potency is read from the fitted curve at half-maximal effect.

Row | Structure (SMILES) | cytotoxicity increase | Potency
1 | CC(C)(C)CC(=O)OCC(=O)[C@@]1(O)CC[C@H]2[C@@H]3CCC4=CC(=O)C=C[C@]4(C)[C@H]3[C@@H](O)C[C@@]21C | -2.19% [at 35.3 µM] (inactive) | –
2 | C/C=C(/C(=C/C)c1ccc(O)cc1)c1ccc(O)cc1 | – | 19 µM (active)
3 | CC(=O)Nc1ccc(C)cc1C | 0.0088% (inactive) | –
4 | CC1=C(Br)C(=O)C(Br)=C/C1=C(/c1ccccc1S(=O)(=O)O)c1cc(Br)c(O)c(Br)c1C | -17.7% [at 35.3 µM] (inactive) | –
5 | CC1(C)[C@@H](OC(=O)CCC(=O)O)CC[C@]2(C)[C@H]3C(=O)C=C4[C@@H]5C[C@@](C)(C(=O)O)CC[C@]5(C)CC[C@@]4(C)[C@]3(C)CC[C@@H]12 | 1.17% [at 35.3 µM] (inactive) | –
6 | CCOC(=O)c1ccc(OCCN2C[C@H](O)[C@@H](O)[C@H](O)[C@H]2CO)cc1 | -3.17% [at 35.3 µM] (inactive) | –
7 | CC(C)=CCC/C(C)=C/CC/C(C)=C/CCC(=O)OC/C=C(\C)CCC=C(C)C | -7.81% [at 35.3 µM] (inactive) | –
8 | COc1cc(C(=O)NC2CCN(C)CC2)ccc1Nc1ncc2c(n1)N(C1CCCC1)CC(F)(F)C(=O)N2C | – | 22.5 µM (active)
9 | CC(C)=CCC1C(=O)N(c2ccccc2)N(c2ccccc2)C1=O | -0.101% [at 35.3 µM] (inactive) | –
10 | Nc1nc2ccc([N+](=O)[O-])cc2s1 | – | 43.6 µM (active)
11 | CC(CN(C)C)C(C)(O)Cc1ccc(Cl)cc1 (stereo not given) | 19.7% [at 35.3 µM] (inactive) | –
12 | O=C1c2ccccc2C(=O)c2c(O)c(O)cc(O)c21 | -7.69% (inactive) | –
13 | Cc1[nH]cnc1CN1CCc2c(c3ccccc3n2C)C1=O | -0.518% [at 35.3 µM] (inactive) | –
14 | CCC1(CO)COCOC1 | -11.5% (inactive) | –
15 | CN(C)CCC=C1c2ccccc2C=Cc2ccccc21 | – | 23.9 µM (active)
16 | CCCCCCCCC(CCCCCC)C(=O)O (stereo not given) | – | 61.6 µM (active)
17 | COc1ccccc1N1CCN(CCCCNC(=O)c2ccc(-c3ccc(C(C)=O)cc3)cc2)CC1 | – | 26.8 µM (active)
18 | CCC(C)COC(C)=O (stereo not given) | 0.185% (inactive) | –
19 | NNC(=O)CP(=O)(c1ccccc1)c1ccccc1 | -16.1% [at 35.3 µM] (inactive) | –
20 | CCC(=O)OC | -0.814% (inactive) | –

Row | Structure (SMILES) | cytotoxicity increase | Potency
21 | O[C@@H]1CO[C@H]2[C@@H]1OC[C@@H]2O | 6.01% [at 35.3 µM] (inactive) | –
22 | CC(C)Nc1cccnc1N1CCN(C(=O)c2cc3cc(NS(C)(=O)=O)ccc3[nH]2)CC1 | 11.3% [at 35.3 µM] (inactive) | –
23 | C[C@H]1c2cccc(O)c2C(O)=C2C(=O)[C@]3(O)C(O)=C(C(N)=O)C(=O)[C@@H](N(C)C)[C@@H]3[C@@H](O)[C@@H]21 | 12.3% [at 35.3 µM] (inactive) | –
24 | CC(C)C[C@H](NC(=O)[C@H](CCc1ccccc1)NC(=O)CN1CCOCC1)C(=O)N[C@@H](Cc1ccccc1)C(=O)N[C@@H](CC(C)C)C(=O)[C@@]1(C)CO1 | – | 0.0169 µM (active)
25 | OCCN1CCN(CCCN2c3ccccc3Sc3ccc(Cl)cc32)CC1 | – | 19 µM (active)
26 | c1csc(SSc2cccs2)c1 | – | 54.9 µM (active)
27 | Cc1cc(C)c(N)cc1C | -5.72% (inactive) | –
28 | C[C@H]1C[C@H](O)c2ccsc2S1(=O)=O | 0.333% [at 35.3 µM] (inactive) | –
29 | c1ccc(C[n+]2cccc3ccccc32)cc1 | -9.43% (inactive) | –
30 | CCn1cc(C(=O)O)c(=O)c2cc(F)c(N3CCNCC3)cc21 | -10.3% [at 35.3 µM] (inactive) | –
31 | COC(=O)CCS | -2.32% (inactive) | –
32 | Cc1cccc(O)c1N | 2.75% (inactive) | –
33 | Cc1ccc2c(Br)cc(Br)c(O)c2n1 | -4.4% [at 35.3 µM] (inactive) | –
34 | CCCCCCCCN | -2.68% (inactive) | –
35 | Cc1cscn1 | -6.03% (inactive) | –
36 | CN1CC(=O)N2[C@H](c3ccc4c(c3)OCO4)c3[nH]c4ccccc4c3C[C@@H]2C1=O | -5.21% [at 35.3 µM] (inactive) | –
37 | CC[N+](CC)(CCNC(=O)C(=O)NCC[N+](CC)(CC)Cc1ccccc1Cl)Cc1ccccc1Cl | -0.0754% [at 35.3 µM] (inactive) | –
38 | COc1cc(Nc2c(C#N)cnc3cc(OCCCN4CCN(C)CC4)c(OC)cc23)c(Cl)cc1Cl | – | 9.52 µM (active)
39 | CCC(OCCCOC)OC(C)=O (stereo not given) | 1.29% (inactive) | –
40 | Brc1cc(Br)c(Oc2cc(Br)c(Br)cc2Br)cc1Br | -11.9% [at 35.3 µM] (inactive) | –
